From PubChem
CYP2C19 activ = activators of human cytochrome P450 2C19 | P33261 | recombinant CYP2C19, luciferin-H EGE luminescence; stronger effect = higher value; 0 = fully inhibited enzyme, 1 = untreated enzyme | activation factor at 5 µM | 96,000 tested, under 10 active;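 active = activation factor of at least 2 at 5 µM in the primary screen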
Cav3 T inh = blocks human Cav3.2 T-type calcium channel. 100,000 compounds, 4% hits. Cav3.2-expressing cells, Fluo-4 calcium fluorescence FDSS; stronger effect = lower value. B-score at 10 µM. AID 449739. O95180;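 active = single-dose well whose peak fluorescence ratio is a statistical outlier from its plate by either plate-standardised score or position-corrected B-score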
Target sequence (O95180 whole entry, looked up): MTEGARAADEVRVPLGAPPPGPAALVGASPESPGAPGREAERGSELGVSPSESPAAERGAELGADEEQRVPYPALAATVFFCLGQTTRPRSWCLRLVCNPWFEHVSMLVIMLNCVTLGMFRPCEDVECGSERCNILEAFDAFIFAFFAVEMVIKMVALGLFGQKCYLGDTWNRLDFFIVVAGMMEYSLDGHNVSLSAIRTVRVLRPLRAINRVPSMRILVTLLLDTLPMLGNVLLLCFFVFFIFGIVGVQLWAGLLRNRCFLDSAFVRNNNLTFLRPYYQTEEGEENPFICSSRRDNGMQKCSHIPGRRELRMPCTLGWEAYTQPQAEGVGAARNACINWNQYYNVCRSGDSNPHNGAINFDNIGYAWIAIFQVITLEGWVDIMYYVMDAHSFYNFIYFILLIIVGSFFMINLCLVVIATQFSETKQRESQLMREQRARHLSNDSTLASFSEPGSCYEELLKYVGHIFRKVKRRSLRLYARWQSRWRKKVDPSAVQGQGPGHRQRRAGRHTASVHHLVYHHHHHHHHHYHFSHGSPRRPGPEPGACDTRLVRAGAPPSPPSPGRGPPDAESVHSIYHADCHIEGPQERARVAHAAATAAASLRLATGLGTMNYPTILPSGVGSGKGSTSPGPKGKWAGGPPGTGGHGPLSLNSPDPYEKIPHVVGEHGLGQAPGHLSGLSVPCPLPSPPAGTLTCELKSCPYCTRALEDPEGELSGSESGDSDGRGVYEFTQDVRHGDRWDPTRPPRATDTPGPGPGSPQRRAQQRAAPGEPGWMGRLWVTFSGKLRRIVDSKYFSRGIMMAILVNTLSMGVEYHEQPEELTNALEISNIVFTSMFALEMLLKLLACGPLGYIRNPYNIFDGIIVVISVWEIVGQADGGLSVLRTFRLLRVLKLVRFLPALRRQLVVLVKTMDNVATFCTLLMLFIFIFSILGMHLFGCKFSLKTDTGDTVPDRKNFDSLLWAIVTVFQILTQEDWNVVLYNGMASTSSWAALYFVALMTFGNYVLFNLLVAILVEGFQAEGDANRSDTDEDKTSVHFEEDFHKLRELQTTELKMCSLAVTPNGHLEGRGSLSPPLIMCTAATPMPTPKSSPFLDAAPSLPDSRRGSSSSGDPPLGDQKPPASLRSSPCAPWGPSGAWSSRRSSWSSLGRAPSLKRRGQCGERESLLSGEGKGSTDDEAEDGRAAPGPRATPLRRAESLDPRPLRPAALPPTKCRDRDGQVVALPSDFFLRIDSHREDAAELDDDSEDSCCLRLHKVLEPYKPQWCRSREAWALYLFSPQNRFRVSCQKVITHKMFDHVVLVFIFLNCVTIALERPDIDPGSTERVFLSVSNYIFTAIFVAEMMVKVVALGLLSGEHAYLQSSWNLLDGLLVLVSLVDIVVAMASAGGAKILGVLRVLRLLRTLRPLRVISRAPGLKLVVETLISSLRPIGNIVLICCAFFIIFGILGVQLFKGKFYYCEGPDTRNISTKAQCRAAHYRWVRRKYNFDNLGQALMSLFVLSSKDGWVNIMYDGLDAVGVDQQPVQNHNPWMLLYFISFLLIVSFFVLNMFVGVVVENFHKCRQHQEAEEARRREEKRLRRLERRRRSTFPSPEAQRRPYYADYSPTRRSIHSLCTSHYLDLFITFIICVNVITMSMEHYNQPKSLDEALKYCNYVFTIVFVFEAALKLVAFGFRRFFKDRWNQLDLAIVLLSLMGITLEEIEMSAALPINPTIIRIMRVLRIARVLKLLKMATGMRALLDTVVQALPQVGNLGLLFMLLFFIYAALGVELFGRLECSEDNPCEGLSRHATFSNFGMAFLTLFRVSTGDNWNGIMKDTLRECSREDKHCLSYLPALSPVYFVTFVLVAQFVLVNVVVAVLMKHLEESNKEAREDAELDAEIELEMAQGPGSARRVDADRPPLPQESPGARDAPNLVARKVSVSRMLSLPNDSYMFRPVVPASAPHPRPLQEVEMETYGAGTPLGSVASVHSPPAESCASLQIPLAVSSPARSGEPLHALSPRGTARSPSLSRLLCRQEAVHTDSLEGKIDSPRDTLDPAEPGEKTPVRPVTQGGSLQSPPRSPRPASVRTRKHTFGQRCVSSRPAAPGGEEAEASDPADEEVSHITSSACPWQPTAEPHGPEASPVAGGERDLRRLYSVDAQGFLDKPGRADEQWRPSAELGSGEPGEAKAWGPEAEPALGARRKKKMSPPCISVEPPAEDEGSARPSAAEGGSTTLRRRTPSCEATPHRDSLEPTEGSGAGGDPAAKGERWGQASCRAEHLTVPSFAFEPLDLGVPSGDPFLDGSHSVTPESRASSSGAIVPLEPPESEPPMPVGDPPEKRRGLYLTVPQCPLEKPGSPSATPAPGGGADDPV
CYP2C9 inhib = human CYP2C9 inhibition. 96,000 compounds, 20% hits. P11712. CYP2C9 Supersomes, luciferin-H conversion, luminescence. inhibition, % at 5 µM;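 active = blocking of liver enzyme CYP2C9 beyond about 50% at 5 µM, limit read from the data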
CYP2C19 inhib = human CYP2C19 inhibition; CYP2C19 Supersomes, luciferin-H EGE luminescence, 30 min; 96,000 compounds, 21% hits; inhibition, % at 5 µM; P33261;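 active = CYP2C19 inhibition above a set limit at 5 µM in the primary screen, cut at about 50% in these data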
CYP2C9 act = increases human cytochrome P450 2C9 activity | P11712 | recombinant CYP2C9, luciferin-H conversion, luminescence; stronger effect = higher value; factor 1 = untreated enzyme, 0 = blocked | activation factor at 5 µM | 96,000 compounds, 1.4% hits | AID 1024;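 active = activation factor of 2 or more for CYP2C9 at a 5 µM dose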
A number is an active result. Compounds with a hit are over-represented: about 27% of the library has one in this group of screens.

For Cc1cc2ccccc2n1CCNC(=O)C(C)C the results were CYP2C19 activ inactive, Cav3 T inh inactive, CYP2C9 inhib inactive, CYP2C19 inhib 50 and CYP2C9 act inactive.
CC(C)(C)n1nnnc1C(c1ccccc1F)N(Cc1ccco1)CC1CCCO1 (stereo not given) was read as CYP2C19 activ inactive, Cav3 T inh inactive, CYP2C9 inhib 71, CYP2C19 inhib inactive and CYP2C9 act inactive.
CCc1ccc(CCC(=O)Nc2ccc(C)cc2C)o1 was read as CYP2C19 activ inactive, Cav3 T inh inactive, CYP2C9 inhib inactive, CYP2C19 inhib 79 and CYP2C9 act inactive.
Screening CCCCCCc1ccc(OCC(=O)OC)cc1OCC(=O)OC returned CYP2C19 activ inactive, Cav3 T inh inactive, CYP2C9 inhib inactive, CYP2C19 inhib inactive and CYP2C9 act inactive.
Screening O=C(Oc1ccc(-c2cnc3ccccc3n2)cc1)c1ccco1 returned CYP2C19 activ inactive, Cav3 T inh inactive, CYP2C9 inhib inactive, CYP2C19 inhib inactive and CYP2C9 act inactive.
For CC(C)N(C(=O)CSc1nnc(CNc2ccc(F)cc2)o1)C(C)C the results were Cav3 T inh inactive.
For CC(NC(=S)Nc1ccc(F)cc1)C(c1cccs1)N1CCOCC1 (stereo not given) the results were Cav3 T inh inactive.
Screening C=CCC(NC(C)c1ccccc1)c1ccco1 (stereo not given) returned CYP2C19 activ inactive, Cav3 T inh inactive, CYP2C9 inhib inactive, CYP2C19 inhib inactive and CYP2C9 act inactive.
`Fc1ccc(NCc2cn3ccccc3n2)cc1` gave CYP2C19 activ inactive, Cav3 T inh inactive, CYP2C9 inhib inactive, CYP2C19 inhib 84 and CYP2C9 act inactive.
COc1ccc(C(=O)N2CCN(c3nc4cc(C)ccc4cc3C#N)CC2)c(OC)c1 was read as CYP2C19 activ inactive, Cav3 T inh inactive, CYP2C9 inhib 55, CYP2C19 inhib inactive and CYP2C9 act inactive.
COCCn1c(C)cc(C(=O)CSc2n[nH]c(N)n2)c1C was read as CYP2C19 activ inactive, Cav3 T inh inactive, CYP2C9 inhib inactive, CYP2C19 inhib inactive and CYP2C9 act inactive.
For Cc1ccc2[nH]c(=O)c(CN(Cc3ccccc3)Cc3nnnn3C3CCCC3)cc2c1 the results were CYP2C19 activ inactive, Cav3 T inh inactive, CYP2C9 inhib 65.7, CYP2C19 inhib 93.2 and CYP2C9 act inactive.
`CCOc1ccc(S(=O)(=O)N/N=C2/CC(c3ccccc3)Oc3ccccc32)cc1` (stereo not given) gave CYP2C19 activ inactive, Cav3 T inh -7.1, CYP2C9 inhib 88, CYP2C19 inhib 56 and CYP2C9 act inactive.
COc1ccc(-n2c(COc3ccc(C)cc3)nnc2SCC(N)=O)cc1 was read as CYP2C19 activ inactive, Cav3 T inh inactive, CYP2C9 inhib inactive, CYP2C19 inhib inactive and CYP2C9 act inactive.
For Cc1ccc2nc(-c3ccccc3Cl)cc(C(=O)Nc3cc(C)on3)c2c1 the results were CYP2C19 activ inactive, Cav3 T inh inactive, CYP2C9 inhib 99, CYP2C19 inhib 82 and CYP2C9 act inactive.
Screening c1ccc2c(c1)ccc1nnc(SCc3ccc4c(c3)OCO4)n12 returned CYP2C19 activ inactive, Cav3 T inh inactive, CYP2C9 inhib inactive, CYP2C19 inhib inactive and CYP2C9 act inactive.
For CC(C(=O)O)C1SC(=O)NC1=O (stereo not given) the results were CYP2C19 activ inactive, Cav3 T inh inactive, CYP2C9 inhib inactive, CYP2C19 inhib inactive and CYP2C9 act inactive.
O=C(NCCc1ccccc1)c1cccnc1 was read as CYP2C19 activ inactive, Cav3 T inh inactive, CYP2C9 inhib inactive, CYP2C19 inhib inactive and CYP2C9 act inactive.
`Cc1ccc(S(=O)(=O)NC2=NCCC2)cc1` gave CYP2C19 activ inactive, Cav3 T inh inactive, CYP2C9 inhib inactive, CYP2C19 inhib inactive and CYP2C9 act inactive.
Screening CCOC(=O)c1cc2nc(-c3ccco3)cc(C(F)(F)F)n2n1 returned Cav3 T inh inactive.
COC(=O)c1ccc(Cl)c(NC(=O)CN(c2ccc3c(c2)OCO3)S(C)(=O)=O)c1 was read as CYP2C19 activ inactive, Cav3 T inh inactive, CYP2C9 inhib 86.8, CYP2C19 inhib 89.7 and CYP2C9 act inactive.
Cc1cccc(-c2noc(CN(C(=O)C34CC5CC(CC(C5)C3)C4)C(C)C)n2)c1 was read as CYP2C19 activ inactive, Cav3 T inh inactive, CYP2C9 inhib inactive, CYP2C19 inhib inactive and CYP2C9 act inactive.
Screening Cc1ccc(NCCC(=O)c2cccc([N+](=O)[O-])c2)cc1 returned CYP2C19 activ inactive, Cav3 T inh inactive, CYP2C9 inhib inactive, CYP2C19 inhib 94 and CYP2C9 act inactive.
For O=C(O)C1CCCN1C(=O)c1cccs1 (stereo not given) the results were Cav3 T inh inactive.
